# Assay outcomes from PubChem BioAssay.
# TRHR agonist = agonists of human TRH receptor. P34981. TRHR cells, calcium flux fluo-8, FDSS agonist mode. activation, % at 2 µM. actives 0.18% (n = 360,000). AID 493084; in the data active = activation above about 30%; note: 0% is about no effect
#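 TRHR-expressing cells loaded with fluo-8 calcium dye; 23 nL library compound pin-transferred, kinetic FDSS fluorescence (Ex 480/Em 530) recorded about 180 s for agonist-induced calcium release, before a 10 nM TRH EC20 addition for potentiator mode.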
# TRHR enhancer = allosterically enhances the human TRH receptor | TRHR cells, fluo-8 calcium fluorescence, EC20 TRH enhancement | enhancement, % at 2 µM | actives 0.66% (n = 360,000) | AID 493056; in the data active = enhancement above about 30%; note: 0% is about no effect
#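 Enhancer read-out: after compound pinning and an initial kinetic agonist-mode read, an EC20 of TRH (10 nM final) was injected and fluo-8 calcium signal (Ex 480/Em 530) followed at 1 s/cycle for 100 cycles in TRHR-expressing cells.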
# TRPML1 inh = human mucolipin-1 channel inhibition; TRPML1-inducible cells, Ca2+ dye fluorescence, FDSS; hits give low values; inhibition of EC80 agonist-evoked calcium signal; Q9GZU1; actives 0.02% (n = 390,000); activity change, negative = inhibition, % (no concentration beside the values); in the data active = activity change below about -50%; inconclusive = between about -30% and that limit;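 note: stimulus is agonist 54-4 at its EC80 concentration; % is set by controls: 0 for no effect and ±100 for the full control effect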
# Target sequence (Q9GZU1 whole entry, looked up): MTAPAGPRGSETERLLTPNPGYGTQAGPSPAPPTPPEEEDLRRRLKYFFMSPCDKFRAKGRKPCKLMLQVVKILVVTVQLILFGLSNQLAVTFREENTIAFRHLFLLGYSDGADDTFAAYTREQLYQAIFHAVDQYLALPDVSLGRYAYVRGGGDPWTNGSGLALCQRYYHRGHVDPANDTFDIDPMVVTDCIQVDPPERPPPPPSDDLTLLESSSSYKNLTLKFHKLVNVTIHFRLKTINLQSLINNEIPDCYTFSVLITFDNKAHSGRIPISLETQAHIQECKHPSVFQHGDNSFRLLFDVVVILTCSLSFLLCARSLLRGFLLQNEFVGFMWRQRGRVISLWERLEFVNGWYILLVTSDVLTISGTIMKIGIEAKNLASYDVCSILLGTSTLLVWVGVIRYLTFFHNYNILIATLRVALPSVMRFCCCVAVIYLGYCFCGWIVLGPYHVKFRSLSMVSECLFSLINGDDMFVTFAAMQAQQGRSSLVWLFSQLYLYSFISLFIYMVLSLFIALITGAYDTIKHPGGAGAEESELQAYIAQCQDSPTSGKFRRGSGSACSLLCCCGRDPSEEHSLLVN
#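 Calcium fluorescence in TRPML1-DL cells induced overnight with Tet: a 110 s read after compound pin addition, then a 110 s antagonist read after challenge with 54-4 at 4 uM final (EC80).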
# GRP78 ERSR act = induces the endoplasmic reticulum stress response in human glioma cells; Potency, µM, for inactives: top-dose activation, usual class: activators; U87-MG GRP78 promoter luciferase reporter, 16 h; actives 0.02% (n = 420,000); AID 602332; active = well fitted activation curve with a large enough effect; inconclusive = small, poorly fitted or top-dose-only effect; inactive = no such curve, though single readings can be large or run the other way; note: potency is the fitted concentration of half-maximal effect; series mostly up to about 76 µM; % of control where 0% means no effect; nearly all actives have a fitted effect of over 35% in size
#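 Stably transfected U87-MG human glioma cells carrying a GRP78-based luminescent sensor were seeded at 1000 cells/well, pin-dosed with compounds and incubated 16 h. Luciferase reagent was then added, and end-point luminescence was read after 10 min at room temperature.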
# TRPML1 agonist = agonists of human TRPML1 channel. TRPML1-expressing cells, Ca2+ dye fluorescence, FDSS. activation, % (test concentration not listed). actives 0.12% (n = 410,000). AID 624414; in the data active = activation above about 50%; inconclusive = mostly about 30% to 49%; note: 0% is about no effect
#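 Tet-induced TRPML1-DL cells, 1,500 per well, cultured overnight, were loaded with a no-wash Ca2+ dye for 45–90 min. Calcium fluorescence was recorded on the FDSS for 110 s after compound addition, before the EC80 agonist (4 uM 54-4) was added.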
# * hit, by the source's call; ? = inconclusive; . = no result shown. The list is not random: actives were taken first. Their share in the collection is about 0.8%.
SMILES,TRHR agonist,TRHR enhancer,TRPML1 inh,GRP78 ERSR act,TRPML1 agonist
COc1ccc(N=Nc2nc3cc(Br)c(Br)cc3n2C)c(OC)c1,55*,-2,5,-4%,4
O=C1c2ccccc2-c2onc3ccc(NCCCn4ccnc4)c1c23,112*,2,6,-3%,75*
O=C(NC1=NCCS1)c1cccc(S(=O)(=O)N2CCc3ccccc32)c1,0,-10,0,-3%,1
COc1ccccc1Nc1nc2c(S(=O)(=O)c3ccc(C(C)C)cc3)nnn2c2ccsc12,0,37*,26,8%,0
COc1cc(/C=C2\SC(=Nc3ccccc3)NC2=O)cc(Cl)c1O,150*,20,-18,14%,77*
CC(C)CCC(C(=O)O)C(C)CC(=O)NC1CCCCC1 (configuration not stated),0,11,25,-2%,-1
N#CC1=C(N)OC2=C(CC/C2=C\c2ccc(F)cc2)C1c1ccc(F)cc1 (configuration not stated),42*,2,.,.,.
O=C(O)Cn1nc(-c2ccc(Cl)cc2)ccc1=O,1,-4,17,-6%,1
CCc1ccc(OCC(=O)Nc2ccc3c(c2)c2ccccc2n3CC)c(Br)c1,0,34*,-15,0%,-1
COc1cc(/C=C2\C(=N)N3N=C(S(C)(=O)=O)SC3=NC2=O)ccc1OCCOc1ccccc1C,1,35*,-5,6%,-2
COc1ccccc1N=Nc1[nH]c2ccc(C)cc2c1O,0,34*,7,1%,1
O=C(NCCc1ccccn1)C1CC12CCN(C(=O)c1ccccc1Cl)CC2 (configuration not stated),.,.,.,-5%,.
Cc1nc(-c2ccc(C)c(S(=O)(=O)N3CCC(C(=O)NCc4ccc(Cl)cc4)CC3)c2)no1,0,30*,-9,-4%,0
CCOC(=O)N1CCN(C(=O)CNS(=O)(=O)c2cccs2)CC1,0,-4,0,-4%,1
O=C(COC(=O)CNC(=O)c1cccc([N+](=O)[O-])c1)Nc1ccccc1OC(F)F,-1,34*,-19,-2%,1
O=C1c2ccccc2S(=O)(=O)c2cc(C(=O)N(c3ccccn3)c3ccccn3)ccc21,70*,40*,-6,0%,64*
COc1ccc(/C=C/C(=O)OCC(=O)Nc2cc(C(N)=O)cc(C(N)=O)c2)cc1,0,-6,-5,1%,-1
O=S(=O)(c1ccccc1)N1CCN=C1SCc1cccnc1,0,5,-7,-2%,1
CCS(=O)(=O)CCn1c([N+](=O)[O-])cnc1C,0,37*,8,-3%,-1
O=C(NC1CCCC1)c1cccc(NC(=O)c2ccco2)c1,0,5,-22,2%,60*
Cc1ccc(C)c2c1c1ccccc1n2C,0,31*,31,-5%,2
COc1ccc(C2C=C(c3cccs3)Nc3nc(CCCO)nn32)cc1 (configuration not stated),99*,0,.,.,.
O=C(Nc1nnc(-c2ccccc2Cl)o1)c1nc2ccccc2s1,19,-10,2,15%,65*
COc1cccc(-c2ccc(=O)n(CC(=O)NCCN3CCOCC3)n2)c1,1,0,-63*,-3%,-1
Cc1cccc(/N=C/c2nc(-c3ccccc3Br)oc2O)n1,0,1,-6,1%,2
SMILES,TRHR agonist,TRHR enhancer,TRPML1 inh,GRP78 ERSR act,TRPML1 agonist
COc1cc(-c2nc(C)cnc2C)cc2c1OCCN(C(=O)Cn1nc(-c3ccccc3)c3ccccc3c1=O)C2,.,.,.,-1%,.
COc1cccc(/C=N/Nc2nc(Nc3ccccc3)nc(-n3nc(C)cc3C)n2)c1O,1,-3,-52*,2%,1
COc1cc2nc(/C=C/c3ccc(N(C)C)cc3)sc2cc1SC,85*,6,-12,2%,120*
c1ccc2c(N3CCCCCC3)nc(CN3CCCCC3c3nccs3)nc2c1 (configuration not stated),.,.,.,-5%,.
CNc1ccc2c3c(cccc13)C(=O)N(C)C2=O,262*,47*,-13,-4%,78*
CCOC(=O)/C(N=Nc1c(C)n(C)n(-c2ccccc2)c1=O)=C(/O)c1ccccc1,0,-3,29,-4%,0
Cc1cc(=O)oc2cc(OCC(=O)Nc3ccc(CN4CCOCC4)cc3)ccc12,0,5,-4,-2%,0
CCOC(=O)Cn1c(=O)n(CC2CCCO2)c2nc(-c3ccc(OC)cc3OC)nc(C(N)=O)c21 (configuration not stated),0,42*,-15,-3%,2
Cc1cc(C)cc(OCC(=O)OCCN2C(=O)c3ccccc3C2=O)c1,0,39*,9,-7%,2
COc1cc(-c2nnc(SCC(=O)Oc3ccccc3Cl)o2)cc(OC)c1OC,0,-1,0,22µM*,-1
O=C(Nc1nncs1)c1cccc(S(=O)(=O)N2CCc3ccccc32)c1,0,33*,17,-4%,3
Cc1ccc(N=C2SC(C(=O)O)CC(=O)N2C)cc1C (configuration not stated),1,34*,-9,1%,-1
CN(C)CC(C)(O)c1ccc2c(c1)CN(Cc1cn(C)c3ccccc13)CCO2 (configuration not stated),.,.,.,-2%,.
O=C(COC(=O)c1cccc(S(=O)(=O)N2CCN(c3ccccc3)CC2)c1)NCc1ccco1,0,35*,28,-4%,1
COc1ccc(C2=CC(=O)N(Nc3ccccc3)C2=O)cc1,2,2,-5,-13%,0
O=C(NN1C(=O)C2C3C=CC(C4CC34)C2C1=O)c1ccc(Br)cc1 (configuration not stated),0,-6,13,-4%,-1
C#C[C@@]1(OC(C)=O)CC[C@H]2[C@@H]3CCC4=CC(=O)CC[C@@H]4[C@H]3CC[C@@]21C,.,.,.,-2%,.
CCCCN1C(=O)/C(=C/C=C2\Oc3ccccc3N2CC)SC1=S,98*,4,5,-2%,?
COC(=O)c1ccccc1NC1CC(=O)N(c2c(C)cccc2C)C1=O (configuration not stated),1,33*,2,-2%,0
Cc1ccc2nc(-c3ccccc3C)c(CN(CC3CCCO3)C(=O)c3cccs3)cc2c1 (configuration not stated),.,.,.,-3%,.
Cc1ccccc1CNS(=O)(=O)c1ccccc1[N+](=O)[O-],0,32*,-1,-2%,-1
COc1cccc(CN2CCC(c3nnc(SCC4CCCO4)n3C)CC2)c1O (configuration not stated),.,.,.,-4%,.
CN(/N=C/c1ccc(-c2ccc([N+](=O)[O-])cc2)o1)c1ccccc1,37*,1,-1,-1%,21
